The full data set covers some 8,800 targets. This sample favours those with a hit. About 0.5% of all pairs of compound and target were hits.
Experiments:
Test in all cases: log2 fold change, soluble protein after heating vs DMSO (PISA); higher = thermal stabilisation; K562 lysate, 10 uM; active = over 0.2 and 3.5 SD of the protein, either way, in both replicates (recomputed)
vemurafenib = compound: CCCS(=O)(=O)Nc1ccc(F)c(C(=O)c2c[nH]c3ncc(-c4ccc(Cl)cc4)cc23)c1F [vemurafenib]
In short: (§1)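 The values are log-two fold changes in thermal stability compared with solvent controls and come from duplicates. They were obtained by TMTpro 16plex LC-MS/MS, with channel sums equalised, on the supernatant after 21,000xg for 90 min. That supernatant came from crude K562 extract at 1 mg/mL protein treated with 10 μM compound for 30 min, heated for 3 min across 48°C-58°C, pooled and brought to 0.5% NP-40 at 4°C.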

barasertib = compound: CCN(CCCOc1ccc2c(Nc3cc(CC(=O)Nc4cccc(F)c4)[nH]n3)ncnc2c1)CCOP(=O)(O)O [barasertib]
In short: as §1

[1] = compound: CC[C@@H]1C(=O)N(C)c2cnc(Nc3ccc(C(=O)NC4CCN(C)CC4)cc3OC)nc2N1C1CCCC1
In short: as §1

[2] = compound: CCn1c(C(=O)N(C2CC2)C2CC2)cc2c3c(ncn3C)c(Nc3cc(C)n(C)n3)nc21
In short: as §1

[3] = compound: CCn1cc(-c2ccnc3[nH]c(-c4cccc(CN(C)C)c4)cc23)c(-c2ccc(NC(=O)N(C)C)cc2)n1
In short: as §1

[4] = compound: CN1CCC(CNc2ccc3ncc(-c4cccc(OC(F)(F)F)c4)n3n2)CC1
In short: as §1

saracatinib = compound: CN1CCN(CCOc2cc(OC3CCOCC3)c3c(Nc4c(Cl)ccc5c4OCO5)ncnc3c2)CC1 [saracatinib]
In short: as §1

sotrastaurin = compound: CN1CCN(c2nc(C3=C(c4c[nH]c5ccccc45)C(=O)NC3=O)c3ccccc3n2)CC1 [sotrastaurin]
In short: as §1

volasertib = compound: CC[C@@H]1C(=O)N(C)c2cnc(Nc3ccc(C(=O)N[C@H]4CC[C@H](N5CCN(CC6CC6)CC5)CC4)cc3OC)nc2N1C(C)C [volasertib]
In short: as §1

[5] = compound: CCCS(=O)(=O)Nc1ccc(F)c(C(=O)c2c[nH]c3ncc(Cl)cc23)c1F
In short: as §1

Measured: log2 fold change

AVEN (UniProt Q9NQS1)
Sequence of UniProt Q9NQS1 (Q9NQS1 whole entry, looked up): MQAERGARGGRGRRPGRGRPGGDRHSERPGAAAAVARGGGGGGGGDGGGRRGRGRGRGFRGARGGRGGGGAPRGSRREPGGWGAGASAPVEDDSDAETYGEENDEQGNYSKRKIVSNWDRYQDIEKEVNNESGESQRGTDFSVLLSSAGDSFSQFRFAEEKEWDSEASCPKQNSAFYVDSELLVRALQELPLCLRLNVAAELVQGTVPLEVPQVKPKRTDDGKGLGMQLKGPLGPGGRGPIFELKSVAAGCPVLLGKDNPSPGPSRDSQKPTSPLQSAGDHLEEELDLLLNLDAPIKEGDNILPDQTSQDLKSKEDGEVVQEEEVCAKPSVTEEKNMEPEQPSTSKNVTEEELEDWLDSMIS
inactive: vemurafenib 0.177 | barasertib -0.091 | [1] 0.117 | [2] -0.025 | [4] 0.167 | saracatinib 0 | sotrastaurin -0.007
active: [3] -0.651

CAMK1 (UniProt Q14012)
Sequence of UniProt Q14012 (Q14012 whole entry, looked up): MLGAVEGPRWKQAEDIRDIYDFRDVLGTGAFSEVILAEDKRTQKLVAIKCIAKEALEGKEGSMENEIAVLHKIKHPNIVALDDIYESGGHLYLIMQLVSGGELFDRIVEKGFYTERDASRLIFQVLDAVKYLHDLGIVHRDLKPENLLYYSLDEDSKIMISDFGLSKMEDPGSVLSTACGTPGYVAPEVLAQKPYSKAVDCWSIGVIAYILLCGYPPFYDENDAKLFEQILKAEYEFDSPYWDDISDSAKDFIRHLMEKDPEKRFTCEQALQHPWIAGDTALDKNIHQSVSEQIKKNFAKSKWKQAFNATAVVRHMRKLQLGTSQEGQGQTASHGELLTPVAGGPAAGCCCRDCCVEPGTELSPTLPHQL
inactive: vemurafenib -0.094 | barasertib 0.027 | [1] 0.106 | volasertib -0.018 | [2] -0.06 | [3] -0.095 | [4] 0.272 | saracatinib -0.061 | sotrastaurin -0.016

BUD23 isoform 3 (UniProt O43709)
active: [3] -0.341
inactive: vemurafenib 0.01 | [5] 0.017 | barasertib 0.038 | [1] -0.006 | volasertib -0.029 | [2] -0.104 | [4] 0.193 | saracatinib 0.019 | sotrastaurin 0.017

BTK isoform 2 (UniProt Q06187)
inactive: vemurafenib -0.014 | [5] 0.013 | barasertib 0.128 | volasertib -0.106 | [2] 0.01 | [3] -0.147 | [4] 0.053 | saracatinib 0.058 | sotrastaurin -0.026

CBR1 (UniProt P16152)
Sequence of UniProt P16152 (P16152 whole entry, looked up): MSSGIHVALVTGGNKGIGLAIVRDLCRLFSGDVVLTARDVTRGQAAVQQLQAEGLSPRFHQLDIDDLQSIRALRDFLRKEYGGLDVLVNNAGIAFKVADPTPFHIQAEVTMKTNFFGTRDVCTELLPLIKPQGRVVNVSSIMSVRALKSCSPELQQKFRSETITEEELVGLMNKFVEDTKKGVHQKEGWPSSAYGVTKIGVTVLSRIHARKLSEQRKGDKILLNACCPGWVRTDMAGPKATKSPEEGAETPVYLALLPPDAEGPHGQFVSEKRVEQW
inactive: vemurafenib -0.009 | [5] 0.011 | barasertib -0.013 | [1] -0.019 | volasertib 0.004 | [2] 0 | [3] -0.096 | [4] 0.077 | saracatinib 0.037 | sotrastaurin -0.047

C18orf32 (UniProt Q8TCD1)
inactive: vemurafenib 0.164 | [5] -0.044 | barasertib -0.019 | [1] 0.125 | volasertib 0.054 | [2] 0.054 | [3] -0.073 | [4] 0 | saracatinib 0.006 | sotrastaurin -0.112

CHAF1A (UniProt Q13111)
inactive: vemurafenib 0.005 | [5] 0.005 | barasertib 0.006 | [1] 0.029 | volasertib 0.003 | [2] -0.009 | [3] 0.029 | [4] 0.004 | saracatinib 0.038 | sotrastaurin -0.016

CCDC25 (UniProt Q86WR0)
active: [3] 0.581
inactive: vemurafenib -0.033 | [5] 0.008 | barasertib 0.01 | [1] 0.027 | volasertib 0.005 | [2] -0.023 | [4] -0.079 | saracatinib 0.007 | sotrastaurin -0.009

CDK5RAP2 (UniProt Q96SN8)
inactive: vemurafenib -0.023 | [5] -0.186 | barasertib 0.071 | [1] 0.029 | volasertib -0.3 | [2] 0.001 | [3] 0.016 | [4] -0.067 | saracatinib 0.027 | sotrastaurin -0.008

CEBPZOS (UniProt A8MTT3)
Sequence of UniProt A8MTT3 (A8MTT3 whole entry, looked up): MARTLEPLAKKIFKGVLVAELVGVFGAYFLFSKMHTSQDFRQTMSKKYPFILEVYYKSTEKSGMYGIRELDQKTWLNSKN
inactive: vemurafenib 0.031 | [5] -0.026 | [1] -0.048 | volasertib -0.007 | [2] 0.024 | [3] -0.176 | [4] 0.041 | saracatinib 0.03 | sotrastaurin -0.005

CANX (UniProt D6RHJ3)
inactive: vemurafenib -0.033 | [5] -0.04 | volasertib 0.017

CCNK isoform 4 (UniProt O75909)
inactive: vemurafenib -0.013 | [5] 0.006 | barasertib -0.028 | [1] 0.04 | volasertib -0.009 | [2] -0.007 | [3] -0.185 | [4] 0.095 | saracatinib 0.049 | sotrastaurin 0.004

C3orf33 (UniProt Q6P1S2)
Sequence of UniProt Q6P1S2 (Q6P1S2 whole entry, looked up): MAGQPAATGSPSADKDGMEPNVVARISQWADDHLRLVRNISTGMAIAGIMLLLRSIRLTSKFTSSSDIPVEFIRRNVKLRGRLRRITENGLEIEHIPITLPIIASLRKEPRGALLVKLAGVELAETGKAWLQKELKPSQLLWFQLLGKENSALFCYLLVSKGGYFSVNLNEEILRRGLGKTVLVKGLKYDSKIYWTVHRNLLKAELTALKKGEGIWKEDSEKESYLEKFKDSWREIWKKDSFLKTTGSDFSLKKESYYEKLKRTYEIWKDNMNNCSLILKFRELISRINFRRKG
active: [3] -0.823
inactive: vemurafenib 0.295 | [5] -0.043 | barasertib -0.04 | volasertib 0.063 | [2] -0.056 | [4] 0.216 | saracatinib 0.045 | sotrastaurin 0.047

CARS isoform 3 (UniProt P49589)
Sequence of UniProt P49589 (P49589 whole entry, looked up): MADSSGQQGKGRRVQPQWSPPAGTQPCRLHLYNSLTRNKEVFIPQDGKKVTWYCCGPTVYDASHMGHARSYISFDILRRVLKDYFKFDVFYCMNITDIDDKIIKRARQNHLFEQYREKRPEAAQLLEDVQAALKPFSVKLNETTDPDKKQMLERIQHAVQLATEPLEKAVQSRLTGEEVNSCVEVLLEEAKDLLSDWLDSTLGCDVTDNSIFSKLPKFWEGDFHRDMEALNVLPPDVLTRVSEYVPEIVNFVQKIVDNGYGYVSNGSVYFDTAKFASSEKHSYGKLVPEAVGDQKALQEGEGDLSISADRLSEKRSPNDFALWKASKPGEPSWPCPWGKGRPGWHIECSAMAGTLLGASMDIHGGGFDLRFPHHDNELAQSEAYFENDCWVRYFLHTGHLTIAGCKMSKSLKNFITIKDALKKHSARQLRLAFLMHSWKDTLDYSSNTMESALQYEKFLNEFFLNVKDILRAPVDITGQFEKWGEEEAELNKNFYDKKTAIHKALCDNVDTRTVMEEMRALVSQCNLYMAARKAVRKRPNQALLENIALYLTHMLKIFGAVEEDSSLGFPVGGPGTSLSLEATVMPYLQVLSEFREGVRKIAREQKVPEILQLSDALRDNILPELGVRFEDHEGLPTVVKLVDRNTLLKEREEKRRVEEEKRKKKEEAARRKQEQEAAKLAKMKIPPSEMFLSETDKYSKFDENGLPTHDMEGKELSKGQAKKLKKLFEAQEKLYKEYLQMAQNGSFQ
inactive: vemurafenib 0.011 | [5] 0.004 | barasertib -0.032 | [1] -0.01 | volasertib -0.052 | [2] 0.02 | [3] 0.004 | [4] -0.029 | saracatinib 0.005 | sotrastaurin 0.041

ATP11A (UniProt P98196)
inactive: vemurafenib -0.035 | [5] -0.015 | barasertib 0.006 | [1] 0.019 | volasertib 0.026 | [2] 0 | [3] -0.116 | [4] 0.024 | saracatinib -0.01 | sotrastaurin 0.063

ATE1 isoform 2 (UniProt O95260)
Sequence of UniProt O95260 (O95260 whole entry, looked up): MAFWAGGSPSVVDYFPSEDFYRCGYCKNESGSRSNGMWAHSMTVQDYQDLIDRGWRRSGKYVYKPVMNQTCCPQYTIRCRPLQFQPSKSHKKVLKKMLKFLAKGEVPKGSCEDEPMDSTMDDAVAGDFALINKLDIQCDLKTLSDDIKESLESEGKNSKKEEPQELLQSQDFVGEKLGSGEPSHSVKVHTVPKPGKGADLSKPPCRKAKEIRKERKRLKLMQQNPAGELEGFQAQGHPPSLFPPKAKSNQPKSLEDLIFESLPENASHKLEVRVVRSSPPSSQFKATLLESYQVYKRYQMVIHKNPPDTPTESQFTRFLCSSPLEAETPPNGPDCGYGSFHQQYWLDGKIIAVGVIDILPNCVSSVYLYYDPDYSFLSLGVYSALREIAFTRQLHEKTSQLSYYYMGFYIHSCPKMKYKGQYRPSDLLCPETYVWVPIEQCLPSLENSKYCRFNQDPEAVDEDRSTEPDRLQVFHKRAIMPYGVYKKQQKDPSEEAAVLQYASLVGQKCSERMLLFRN
inactive: vemurafenib 0.118 | [5] -0.006 | barasertib 0.069 | [1] 0.019 | volasertib -0.013 | [2] 0.014 | [3] 0.032 | [4] 0.126 | saracatinib 0.006 | sotrastaurin -0.016

CDKL5 (UniProt O76039)
inactive: vemurafenib -0.131 | [5] 0.041 | [1] -0.149 | volasertib -0.035 | [3] -0.091 | [4] 0.088 | saracatinib -0.122 | sotrastaurin 0.048

CDC25C (UniProt P30307)
Sequence of UniProt P30307 (P30307 whole entry, looked up): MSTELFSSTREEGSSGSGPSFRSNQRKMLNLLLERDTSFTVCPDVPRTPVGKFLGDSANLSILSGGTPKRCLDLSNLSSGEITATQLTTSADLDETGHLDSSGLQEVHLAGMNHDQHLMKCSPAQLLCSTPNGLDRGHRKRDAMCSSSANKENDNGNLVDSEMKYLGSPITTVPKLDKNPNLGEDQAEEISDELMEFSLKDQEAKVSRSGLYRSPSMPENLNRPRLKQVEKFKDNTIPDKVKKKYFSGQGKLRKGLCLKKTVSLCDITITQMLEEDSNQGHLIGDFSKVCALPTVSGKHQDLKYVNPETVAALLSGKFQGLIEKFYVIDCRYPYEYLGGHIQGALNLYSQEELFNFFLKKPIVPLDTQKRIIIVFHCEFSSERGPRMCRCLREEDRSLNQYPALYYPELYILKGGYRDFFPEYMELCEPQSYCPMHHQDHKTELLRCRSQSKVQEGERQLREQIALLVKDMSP
inactive: vemurafenib 0.031 | [5] 0.093 | barasertib -0.028 | [1] -0.08 | volasertib -0.004 | [2] 0.083 | [3] 0.314 | [4] 0.155 | saracatinib -0.053 | sotrastaurin 0.016

CEP128 (UniProt Q6ZU80)
active: [3] -1.27
inactive: vemurafenib -0.025 | barasertib 0.124 | [1] -0.132 | [2] 0.375 | [4] 0.369 | saracatinib 0.07

CCAR2 (UniProt Q8N163)
inactive: vemurafenib -0.007 | [5] -0.004 | barasertib -0.047 | [1] -0.01 | volasertib -0.031 | [2] 0.01 | [3] -0.057 | [4] 0.032 | saracatinib -0.002 | sotrastaurin 0.007

ATF7IP2 (UniProt Q5U623)
inactive: vemurafenib 0.062 | [5] -0.041 | barasertib 0.009 | volasertib 0.083 | [2] -0.064 | [3] -0.145 | [4] 0.197 | sotrastaurin 0.031

C16orf70 (UniProt Q9BSU1)
inactive: vemurafenib 0.053 | [5] 0.086 | barasertib -0.016 | [1] 0 | volasertib -0.038 | [2] 0.018 | saracatinib -0.037 | sotrastaurin 0.031

CBFA2T3 (UniProt O75081)
inactive: vemurafenib -0.043 | [5] 0.018 | barasertib -0.055 | [1] 0.003 | volasertib -0.02 | [2] -0.007 | [3] -0.023 | [4] -0.018 | saracatinib 0.021 | sotrastaurin 0.015

CAPNS1 (UniProt K7ES78)
inactive: vemurafenib 0.143 | [5] -0.07 | volasertib 0.033 | [2] 0.076 | saracatinib 0.12 | sotrastaurin -0.071

C1orf131 isoform 5 (UniProt Q8NDD1)
inactive: vemurafenib 0.034 | [5] 0.026 | [1] 0.148 | volasertib -0.029 | [2] -0.042 | [3] -0.242 | [4] 0.095 | saracatinib -0.009 | sotrastaurin 0.017

CEP41 (UniProt Q9BYV8)
Sequence of UniProt Q9BYV8 (Q9BYV8 whole entry, looked up): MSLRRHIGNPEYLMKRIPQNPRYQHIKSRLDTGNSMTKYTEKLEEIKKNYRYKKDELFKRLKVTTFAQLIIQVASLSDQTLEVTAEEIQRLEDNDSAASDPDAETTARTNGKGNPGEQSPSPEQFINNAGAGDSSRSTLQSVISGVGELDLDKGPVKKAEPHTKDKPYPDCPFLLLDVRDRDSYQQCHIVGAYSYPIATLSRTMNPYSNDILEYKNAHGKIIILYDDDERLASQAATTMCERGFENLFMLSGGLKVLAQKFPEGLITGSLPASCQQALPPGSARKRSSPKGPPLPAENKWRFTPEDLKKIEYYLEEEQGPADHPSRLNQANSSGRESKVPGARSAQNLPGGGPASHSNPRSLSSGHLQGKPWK
inactive: vemurafenib -0.022 | [5] 0.108 | barasertib 0.03 | [1] 0.018 | volasertib -0.023 | [3] 0.02 | [4] -0.009 | saracatinib -0.032 | sotrastaurin 0.03

CDC7 (UniProt O00311)
Sequence of UniProt O00311 (O00311 whole entry, looked up): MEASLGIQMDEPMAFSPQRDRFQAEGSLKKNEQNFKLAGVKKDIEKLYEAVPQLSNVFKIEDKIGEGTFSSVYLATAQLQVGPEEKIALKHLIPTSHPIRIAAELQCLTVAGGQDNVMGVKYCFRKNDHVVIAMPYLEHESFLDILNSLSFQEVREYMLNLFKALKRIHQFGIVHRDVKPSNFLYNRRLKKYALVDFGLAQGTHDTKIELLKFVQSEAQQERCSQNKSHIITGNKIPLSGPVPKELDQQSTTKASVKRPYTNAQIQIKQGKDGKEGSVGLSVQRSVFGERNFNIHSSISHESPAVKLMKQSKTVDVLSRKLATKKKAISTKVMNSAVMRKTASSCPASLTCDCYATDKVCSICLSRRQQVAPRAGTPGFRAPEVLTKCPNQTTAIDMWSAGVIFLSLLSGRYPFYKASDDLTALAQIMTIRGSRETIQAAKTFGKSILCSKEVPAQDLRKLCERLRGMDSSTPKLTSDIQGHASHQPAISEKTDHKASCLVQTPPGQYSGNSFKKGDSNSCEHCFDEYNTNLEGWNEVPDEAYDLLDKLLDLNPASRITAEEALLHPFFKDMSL
inactive: vemurafenib 0.065 | [5] 0.073 | barasertib -0.005 | [1] 0.039 | volasertib -0.097 | [2] -0.003 | [3] -0.01 | [4] -0.073 | saracatinib 0.004 | sotrastaurin 0.036

CCNA2 (UniProt P20248)
Sequence of UniProt P20248 (P20248 whole entry, looked up): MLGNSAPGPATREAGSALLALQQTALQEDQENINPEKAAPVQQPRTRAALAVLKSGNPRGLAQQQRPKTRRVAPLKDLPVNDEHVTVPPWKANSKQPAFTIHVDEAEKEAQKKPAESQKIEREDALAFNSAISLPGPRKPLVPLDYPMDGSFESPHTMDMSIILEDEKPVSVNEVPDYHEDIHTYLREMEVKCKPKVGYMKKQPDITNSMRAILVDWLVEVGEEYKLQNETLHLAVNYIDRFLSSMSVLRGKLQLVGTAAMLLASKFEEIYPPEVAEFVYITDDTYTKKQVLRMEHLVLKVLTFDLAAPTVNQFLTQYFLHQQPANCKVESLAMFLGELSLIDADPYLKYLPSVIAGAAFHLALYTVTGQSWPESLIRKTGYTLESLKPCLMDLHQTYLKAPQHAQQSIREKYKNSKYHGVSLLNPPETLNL
inactive: vemurafenib -0.033 | [5] -0.004 | barasertib -0.056 | [1] 0.022 | volasertib -0.018 | [2] -0.03 | [3] -0.183 | [4] 0.169 | saracatinib 0.001 | sotrastaurin 0

CDK8 (UniProt P49336)
inactive: vemurafenib 0.065 | [5] 0.138 | barasertib 0.002 | volasertib -0.083 | [2] -0.011 | [3] -0.134 | [4] 0.045 | saracatinib 0.109 | sotrastaurin -0.001

CACUL1 (UniProt Q86Y37)
Sequence of UniProt Q86Y37 (Q86Y37 whole entry, looked up): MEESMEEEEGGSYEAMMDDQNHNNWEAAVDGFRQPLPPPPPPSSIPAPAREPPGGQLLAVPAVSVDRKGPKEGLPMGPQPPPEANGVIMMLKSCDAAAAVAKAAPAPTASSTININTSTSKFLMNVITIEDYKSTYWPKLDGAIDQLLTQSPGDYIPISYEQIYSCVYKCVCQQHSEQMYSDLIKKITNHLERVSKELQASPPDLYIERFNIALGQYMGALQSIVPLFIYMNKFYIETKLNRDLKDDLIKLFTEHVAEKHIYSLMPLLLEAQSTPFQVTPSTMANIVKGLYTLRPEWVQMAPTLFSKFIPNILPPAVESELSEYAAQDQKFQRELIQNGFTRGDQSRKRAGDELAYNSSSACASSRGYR
inactive: vemurafenib 0.04 | [5] 0.053 | [1] -0.04 | volasertib 0.106 | [2] -0.072 | [3] 0.012 | [4] -0.111 | saracatinib -0.026 | sotrastaurin 0.103

CAMK2B (UniProt Q13554)
inactive: vemurafenib 0.011 | [5] -0.058 | barasertib 0.014 | volasertib -0.145 | [2] 0.022 | [3] -0.021 | [4] 0.049 | saracatinib -0.077

— the supplement of paper PMC10849652
